MEX-5 binding – MEX-5 zinc finger RNA-binding disruptors – biochemical, C. elegans, fluorescence polarization, MLPCN library, primary screen. Zinc finger protein mex-5 (Caenorhabditis elegans), Q9XUB2. activity score (negative = inhibition of binding), % at 10 µM. 300,000 tested, 0.38% active. MEX-5/FITC-TCR2 RNA binding; active compounds read low;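 active = inhibition past about -25% in most replicates, and total fluorescence under double the plate's negative control median, limit read from the data; inconclusive = replicates evenly split on the limit, or fluorescence at least double controls; inactive = too little inhibition in most replicates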;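 note: 0% = DMSO and -100% = 5 µM competing unlabeled TCR2 RNA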
EBV gp42 inh – Epstein-Barr virus gp42 inhibitors, primary screen, biochemical, uHTS, fluorescence polarization. Glycoprotein 42 (Epstein-Barr virus (strain AG876)), Q1HVG2. Fluorescence polarization binding assay, mP read-out. inhibition, % (tested at 21.74 µM). 220,000 tested, 0.42% active. AID 1085, 2008; in the data active = inhibition above about 50%
GLD-1 TGE inh – GLD-1/TGE RNA complex disruptors, primary screen, biochemical, fluorescence polarization; Female germline-specific tumor suppressor gld-1 (Caenorhabditis elegans), Q17339; purified GLD-1 + fluorescein TGE RNA; inhibition, % at 5.96 µM; 320,000 tested, 0.44% active;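 active = percent inhibition above a per-plate cutoff, the plate mean of test compounds plus 3 SD, cut at about 30% in these data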;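 note: 0% = DMSO wells with GLD-1 and probe and 100% = wells lacking GLD-1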
BCLXL inh – inhibitors of human Bcl-xL, primary screen, biochemical, fluorescence polarization, HTS | inhibition, % at 10.9 µM | AID 2129, 2009 | GST-Bcl-xL / FITC-Bim BH3 peptide fluorescence polarization | 320,000 tested, 0.7% active;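 active = inhibition above the mean of all tested compounds plus 3 SD, cutoff set per campaign, cut at about 30% in these data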;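 note: 0% = DMSO wells and 100% = unlabeled Bim-BH3 peptide competitor; inhibitors lower millipolarization by displacing the labeled peptide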
eLon inh – inhibitors of E. coli Lon protease, primary screen, biochemical, fluorescence polarization; purified E. coli Lon protease; 360,000 tested, 0.42% active; inhibition, % at 7.94 µM; P0A9M0; in the data active = inhibition above about 13%, passing the limit was not always enough;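 note: 0% = enzyme with probe and DMSO and 100% = no enzyme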
Target sequence (P0A9M0 whole entry, looked up): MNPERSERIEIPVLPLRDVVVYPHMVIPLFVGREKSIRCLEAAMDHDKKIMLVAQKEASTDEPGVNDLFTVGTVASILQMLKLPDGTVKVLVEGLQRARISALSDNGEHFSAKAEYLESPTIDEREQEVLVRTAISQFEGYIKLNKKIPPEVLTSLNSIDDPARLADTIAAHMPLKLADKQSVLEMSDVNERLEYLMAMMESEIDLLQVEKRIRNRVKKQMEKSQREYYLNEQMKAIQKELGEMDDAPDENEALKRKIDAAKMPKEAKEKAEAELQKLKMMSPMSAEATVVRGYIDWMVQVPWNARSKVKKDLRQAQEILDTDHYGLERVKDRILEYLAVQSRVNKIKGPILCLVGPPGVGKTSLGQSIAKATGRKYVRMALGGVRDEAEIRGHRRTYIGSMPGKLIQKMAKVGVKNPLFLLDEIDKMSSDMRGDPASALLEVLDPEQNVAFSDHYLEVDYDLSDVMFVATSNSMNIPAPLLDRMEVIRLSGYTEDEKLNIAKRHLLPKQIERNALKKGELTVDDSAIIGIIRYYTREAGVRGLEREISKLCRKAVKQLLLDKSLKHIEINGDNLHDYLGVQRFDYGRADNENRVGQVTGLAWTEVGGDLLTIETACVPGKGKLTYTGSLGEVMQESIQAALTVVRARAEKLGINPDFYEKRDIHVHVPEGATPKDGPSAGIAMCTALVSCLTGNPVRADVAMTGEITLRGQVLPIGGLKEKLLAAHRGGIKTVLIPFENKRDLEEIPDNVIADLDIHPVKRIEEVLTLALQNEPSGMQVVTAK
Active calls of the source: *; ? = inconclusive; · = not tested or not shown; + = active, no number. Shown are actives, neighbours in structure and some others; about 1.3% of the full set was active somewhere.

SMILES	MEX-5 binding	EBV gp42 inh	GLD-1 TGE inh	BCLXL inh	eLon inh
COc1ccc2oc3cc(NCCN(C)C)ccc3c(=O)c2c1	·	·	·	·	-1
O=c1[nH]c2cccc(F)c2n2cccc12	-1	·	-1	6	8
COc1ccc(-c2cn[nH]c2-c2ccc(OCC(=O)NN)cc2O)cc1OC	-46*	·	-3	3	2
COc1ccc(-c2c(C#N)c(N)nc3sc(C(=O)c4ccc(C)cc4)c(N)c23)cc1	-10	75*	-3	-4	-22
CCN1/C(=C/C=C/c2sc3ccccc3[n+]2CC)Sc2ccccc21	?	·	0	+	30
O=C(Nc1cccc(F)c1)/C(=C\c1cccnc1)NC(=O)c1ccco1	-1	-21	0	1	-5
O=C(O)c1ccc(-n2c(/C=C/c3ccccc3)nc3ccccc3c2=O)cc1	-1	·	-5	30*	-13
Cc1cc(NS(=O)(=O)c2ccc(Nc3nc(-c4sc(N)nc4C)cs3)cc2)no1	-29*	-8	11	9	-4
CCOc1ccc(S(=O)(=O)c2c[nH]c3ccc(C)cc3c2=O)cc1	0	·	19	41*	-9
Oc1[nH]c2ccccc2c1N=Nc1ccccc1	-42*	101*	70*	41*	0
N=c1c(S(=O)(=O)c2ccccc2)cc2c(=O)n3ccccc3nc2n1Cc1cccnc1	-42*	·	-4	7	1
COc1ccc2nc3cccc(OC)c3nc2c1	1	26	24	46*	7
O=c1cc(-c2ccccc2Cl)oc2c(NS(=O)(=O)c3cc(Cl)cc(Cl)c3O)ccc(O)c12	-55*	7	16	8	-17
COc1cc(/C=C2/C(=O)NN(c3cccc(C)c3)C2=O)cc([N+](=O)[O-])c1O	-27*	-2	0	28	6
Cc1ccc(C)n1-c1cccc(N)c1	-4	-10	-11	36*	·
CC(C)COC(=O)N(C)C[C@@H]1OCc2cnnn2CCCC(=O)N([C@@H](C)CO)C[C@H]1C	·	·	·	·	-1
Oc1c(Cl)cc(Cl)cc1CNc1nc2ccccc2[nH]1	0	·	-3	9	1
COc1ccc(CC(=O)OCc2cc3ccccc3[nH]c2=O)cc1	1	-11	-5	9	-9
Cc1ccc(-c2[nH]c(=O)n3ccncc23)s1	-8	28	28	58*	2
O=[N+]([O-])c1ccc(Cl)c2c1C1C=CCC1C(c1ccccn1)N2 (configuration not stated)	-3	-5	14	17	7
O=C(NCC(c1cccnc1)N1CCN(c2ccc(F)cc2)CC1)c1ccco1 (configuration not stated)	-1	-14	5	151*	2
CCc1c(Cl)nc(N)nc1Nc1ccccc1C	·	·	·	·	-4
COc1cc(/C=C2\S/C(=N/S(=O)(=O)c3ccccc3)NC2=O)c([N+](=O)[O-])cc1OC	-5	4	17	37*	5
O=C(NC(NC(=S)Nc1ccc(Cl)cc1Cl)C(Cl)(Cl)Cl)c1cccc([N+](=O)[O-])c1 (configuration not stated)	3	60*	8	-1	-5
COc1cc(OC)c(C2C=CC(=O)CC2)c(OC)c1 (configuration not stated)	·	·	·	·	-5
COc1ccccc1NC(=O)C(=O)N/N=C/c1ccc([N+](=O)[O-])s1	0	79*	·	·	-9
O=C(NC(=S)Nc1ccc(S(=O)(=O)Nc2ncccn2)cc1)c1ccc(Br)cc1	-3	-4	-3	8	5
CC(C)(C)c1ccc(C(=O)Nc2cccc3c(=O)[nH][nH]c(=O)c23)cc1	-1	93*	46*	29	16
Cc1cccn2c(=O)c3cc(S(=O)(=O)c4ccccc4)c(=N)n(Cc4cccnc4)c3nc12	-31*	·	-1	1	13
